Measured values published in ChEMBL document CHEMBL2218924, “A broad activity screen in support of a chemogenomic map for kinase signalling research and drug discovery” (Biochem J, 2013).

Target: T1, Dual specificity mitogen-activated protein kinase kinase 6 (Homo sapiens) (UniProt P52564)
T1 sequence (whole entry): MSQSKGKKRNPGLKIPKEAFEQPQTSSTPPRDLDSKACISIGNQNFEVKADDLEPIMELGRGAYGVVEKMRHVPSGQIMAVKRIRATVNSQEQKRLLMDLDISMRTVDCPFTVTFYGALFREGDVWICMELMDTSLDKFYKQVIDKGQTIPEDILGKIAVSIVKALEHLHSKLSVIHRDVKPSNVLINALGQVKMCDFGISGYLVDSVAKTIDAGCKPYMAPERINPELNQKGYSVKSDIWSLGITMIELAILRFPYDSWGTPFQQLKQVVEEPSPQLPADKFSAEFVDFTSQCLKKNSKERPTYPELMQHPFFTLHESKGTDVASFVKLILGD
Settings: at 1 µM

SMILES | residual activity [%]
CCn1cnc2c(Nc3cccc(Cl)c3)nc(N[C@@H]3CCCC[C@@H]3N)nc21 | 99
O=[N+]([O-])/C=C/c1ccc2c(c1)OCO2 | 85
N/C(=N\[N+](=O)[O-])N/N=C\c1ccc(-c2cccc([N+](=O)[O-])c2)o1 | 88
C[S+]([O-])c1ccc(-c2nc(-c3ccc(F)cc3)c(-c3ccncc3)[nH]2)cc1 (stereo not given) | 43
COc1cc2ncnc(Nc3ccc(OCc4ccccc4)cc3)c2cc1OC | 90
O=c1[nH]c2ccccc2n1C1CCN(Cc2ccc(-c3nc4cc5[nH]cnc5cc4nc3-c3ccccc3)cc2)CC1 | 80
O=C1NC(=O)c2c1c1c3ccccc3n3c1c1c2c2ccccc2n1C1CCC3O1 | 27
O=C1Nc2ccc3ncsc3c2/C1=C/c1c[nH]cn1 | -1
CC(C)[C@H](CO)Nc1nc(Nc2cccc(Cl)c2)c2ncn(C(C)C)c2n1 | 97
COc1cc(OC)c(/C=C2\C(=O)Nc3ccccc32)c(OC)c1 | 105
